Reference: PubChem BioAssay AID1159580 (chemical genetic matrix, 2015)
Screen size: about 5,500 compounds; about 2,000 (36%) were called active. Inconclusive results (about 18%) are left out. Rule as the data show it: active = normalized growth mostly below about 0.91 (no sharp cut-off); inconclusive = no clear call, values can overlap the other calls; inactive = mostly above about 0.92. Some of the results follow.

Assay: chemical genetic growth profiling, strain panel (AID 1159580);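 also: tested at 20 µM; growth read once vehicle control cultures reached saturation at 30 °C; 1 = growth at the plate median or of vehicle wells; lower values mean less growth of the strain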
Conditions: growth OD

Measured: normalized growth

Nc1c2ccccc2nc2ccccc12
active: S. cerevisiae deletion strains, locus YJR075W, strain HOC1, stronger effect = lower value 0.646 | S. cerevisiae deletion strains, locus YKL085W, strain MDH1 (second series), stronger effect = lower value 0.872 | S. cerevisiae deletion strains, locus YKL085W, strain MDH1, stronger effect = lower value 0.872 | S. cerevisiae deletion strains, locus YKL160W, strain elf1, stronger effect = lower value 0.562 | S. cerevisiae deletion strains, locus YKL190W, strain CNB1, stronger effect = lower value 0.64 | S. cerevisiae deletion strains, locus YKR001C, strain vps1, stronger effect = lower value 0.481 | S. cerevisiae deletion strains, locus YKR091W, strain srl3, stronger effect = lower value 0.925 | S. cerevisiae deletion strains, locus YLL001W, strain dnm1, stronger effect = lower value 0.476 | S. cerevisiae deletion strains, locus YLL026W, stronger effect = lower value 0.555 | S. cerevisiae deletion strains, locus YLL041C, strain sdh2, stronger effect = lower value 0.784 | S. cerevisiae deletion strains, locus YLR027C, strain aat2, stronger effect = lower value 0.453 | S. cerevisiae deletion strains, locus YLR058C, strain SHM2, stronger effect = lower value 0.613 | S. cerevisiae deletion strains, locus YLR102C, strain apc9, stronger effect = lower value 0.823 | S. cerevisiae deletion strains, locus YLR221C, strain rsa3, stronger effect = lower value 0.516 | S. cerevisiae deletion strains, locus YLR258W, strain gsy2, stronger effect = lower value 0.53 | S. cerevisiae deletion strains, locus YLR262C, strain YPT6 (second series), stronger effect = lower value 0.843 | S. cerevisiae deletion strains, locus YLR268W, strain sec22, stronger effect = lower value 0.515 | S. cerevisiae deletion strains, locus YLR320W, strain mms22, stronger effect = lower value 0.565 | S. cerevisiae deletion strains, locus YLR330W, strain CHS5, stronger effect = lower value 0.886 | S. cerevisiae deletion strains, locus YLR342W, strain FKS1 (second series), stronger effect = lower value 0.713 | S. cerevisiae deletion strains, locus YLR342W, strain FKS1, stronger effect = lower value 0.792 | S. cerevisiae deletion strains, locus YLR357W, strain rsc2, stronger effect = lower value 1.2 [resistant] | S. cerevisiae deletion strains, locus YLR370C, strain arc18, stronger effect = lower value 0.7 | S. cerevisiae deletion strains, locus YLR384C, strain iki3, stronger effect = lower value 0.853 | S. cerevisiae deletion strains, locus YLR418C, strain cdc73, stronger effect = lower value 0.689 | S. cerevisiae deletion strains, locus YML016C, strain PPZ1, stronger effect = lower value 0.847 | S. cerevisiae deletion strains, locus YML032C, strain rad52, stronger effect = lower value 0.314 | S. cerevisiae deletion strains, locus YML120C, strain ndi1, stronger effect = lower value 0.582 | S. cerevisiae deletion strains, locus YML124C, strain tub3, stronger effect = lower value 0.743 | S. cerevisiae deletion strains, locus YMR058W, strain fet3, stronger effect = lower value 0.639 | S. cerevisiae deletion strains, locus YMR078C, strain ctf18, stronger effect = lower value 0.763 | S. cerevisiae deletion strains, locus YMR129W, stronger effect = lower value 0.693 | S. cerevisiae deletion strains, locus YMR205C, strain PFK2, stronger effect = lower value 0.634 | S. cerevisiae deletion strains, locus YMR223W, strain ubp8, stronger effect = lower value 0.557 | S. cerevisiae deletion strains, locus YMR263W, strain SAP30, stronger effect = lower value 0.767 | S. cerevisiae deletion strains, locus YNL067W, strain RPL9B, stronger effect = lower value 0.606 | S. cerevisiae deletion strains, locus YNL128W, strain TEP1, stronger effect = lower value 0.733 | S. cerevisiae deletion strains, locus YNL153C, strain GIM3, stronger effect = lower value 0.713 | S. cerevisiae deletion strains, locus YNL183C, strain NPR1, stronger effect = lower value 0.771 | S. cerevisiae deletion strains, locus YNL209W, strain ssb2, stronger effect = lower value 0.663 | S. cerevisiae deletion strains, locus YNL233W, strain BNI4, stronger effect = lower value 0.74 | S. cerevisiae deletion strains, locus YNL248C, strain rpa49, stronger effect = lower value 0.445 | S. cerevisiae deletion strains, locus YNL250W, strain rad50, stronger effect = lower value 0.78 | S. cerevisiae deletion strains, locus YNL271C, strain bni1, stronger effect = lower value 0.87 | S. cerevisiae deletion strains, locus YNL298W, strain CLA4, stronger effect = lower value 0.847 | S. cerevisiae deletion strains, locus YNL307C, strain MCK1, stronger effect = lower value 0.715 | S. cerevisiae deletion strains, locus YNL322C, strain KRE1, stronger effect = lower value 0.698 | S. cerevisiae deletion strains, locus YNR049C, strain mso1, stronger effect = lower value 0.672 | S. cerevisiae deletion strains, locus YNR052C, strain pop2, stronger effect = lower value 0.778 | S. cerevisiae deletion strains, locus YOL012C, strain htz1 2.35 [resistant] | S. cerevisiae deletion strains, locus YOL147C, strain pex11, stronger effect = lower value 0.661 | S. cerevisiae deletion strains, locus YOR001W, strain rrp6, stronger effect = lower value 0.309 | S. cerevisiae deletion strains, locus YOR061W, strain CKA2, stronger effect = lower value 0.824 | S. cerevisiae deletion strains, locus YOR069W, strain VPS5, stronger effect = lower value 0.811 | S. cerevisiae deletion strains, locus YOR070C, strain gyp1, stronger effect = lower value 0.625 | S. cerevisiae deletion strains, locus YOR080W, strain dia2, stronger effect = lower value 0.783 | S. cerevisiae deletion strains, locus YOR083W, strain WHI5, stronger effect = lower value 0.501 | S. cerevisiae deletion strains, locus YOR106W, strain vam3, stronger effect = lower value 0.445 | S. cerevisiae deletion strains, locus YOR136W, strain idh2, stronger effect = lower value 0.805 | S. cerevisiae deletion strains, locus YOR144C, strain elg1, stronger effect = lower value 0.752 | S. cerevisiae deletion strains, locus YOR184W, strain ser1, stronger effect = lower value 0.41 | S. cerevisiae deletion strains, locus YOR231W, strain MKK1, stronger effect = lower value 0.67 | S. cerevisiae deletion strains, locus YOR265W, strain rbl2, stronger effect = lower value 0.706 | S. cerevisiae deletion strains, locus YOR270C, strain vph1, stronger effect = lower value 0.599 | S. cerevisiae deletion strains, locus YOR290C, strain snf2, stronger effect = lower value 0.371 | S. cerevisiae deletion strains, locus YOR316C, strain cot1, stronger effect = lower value 0.808 | S. cerevisiae deletion strains, locus YPL051W, strain arl3, stronger effect = lower value 0.696 | S. cerevisiae deletion strains, locus YPL055C, strain LGE1, stronger effect = lower value 0.659 | S. cerevisiae deletion strains, locus YPL078C, strain atp4, stronger effect = lower value 0.674 | S. cerevisiae deletion strains, locus YPL106C, strain sse1, stronger effect = lower value 0.781 | S. cerevisiae deletion strains, locus YPL240C, strain hsp82, stronger effect = lower value 0.8 | S. cerevisiae deletion strains, locus YPL241C, strain CIN2, stronger effect = lower value 0.837 | S. cerevisiae deletion strains, locus YPL256C, strain CLN2, stronger effect = lower value 0.778 | S. cerevisiae deletion strains, locus YPR119W, strain clb2, stronger effect = lower value 0.862 | S. cerevisiae deletion strains, locus YPR167C, strain met16, stronger effect = lower value 0.758 | S. cerevisiae deletion strains, strain wtn01, stronger effect = lower value 0.42 | S. cerevisiae strains, strain wild type, stronger effect = lower value 0.601
inactive: S. cerevisiae deletion strains, locus YKL009W, strain mrt4, stronger effect = lower value 0.909 | S. cerevisiae deletion strains, locus YKL068W, stronger effect = lower value 0.988 | S. cerevisiae deletion strains, locus YKR026C, strain gcn3, stronger effect = lower value 0.968 | S. cerevisiae deletion strains, locus YLR039C, strain RIC1, stronger effect = lower value 0.99 | S. cerevisiae deletion strains, locus YLR113W, strain HOG1, stronger effect = lower value 0.979 | S. cerevisiae deletion strains, locus YLR262C, strain YPT6, stronger effect = lower value 0.915 | S. cerevisiae deletion strains, locus YLR371W, strain rom2, stronger effect = lower value 0.948 | S. cerevisiae deletion strains, locus YMR125W, strain sto1, stronger effect = lower value 0.919 | S. cerevisiae deletion strains, locus YMR231W, strain pep5, stronger effect = lower value 0.985 | S. cerevisiae deletion strains, locus YMR307W, strain GAS1, stronger effect = lower value 1.13 | S. cerevisiae deletion strains, locus YNL071W, strain lat1, stronger effect = lower value 0.977 | S. cerevisiae deletion strains, locus YNL322C, strain KRE1 (second series), stronger effect = lower value 0.981 | S. cerevisiae deletion strains, locus YOL006C, strain TOP1, stronger effect = lower value 0.67 | S. cerevisiae deletion strains, locus YPR141C, strain kar3, stronger effect = lower value 1.02 | S. cerevisiae deletion strains, locus YPR163C, strain tif3, stronger effect = lower value 0.974
